Test results: the supplement of paper PMC9844399
Where a name gives a salt, the structure may show the parent alone.

test system: HeLa; assay: nuclear count per well, robust Z-score vs DMSO; higher = more cells (less toxicity); conditions: 10 µM; 6 h
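Wherever MALAT1 nuclear FISH intensity, robust Z-score vs DMSO is given: High-content confocal imaging of branched-DNA amplified FISH in 384-well plates, Hoechst-defined nuclei, score is well value minus plate DMSO median over DMSO robust SD, four wells per compound.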
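Wherever nuclear count per well, robust Z-score vs DMSO is given: Hoechst-stained nuclei counted by automated confocal imaging of four fields per well in 384-well plates, with the robust Z-score based on the per-plate DMSO median and robust SD.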

| Structure (SMILES) | nuclear count per well |
| --- | --- |
| CCCCCCCCCCCCCCCCOCC(CO)OC (stereo not given) [1-Hexadecyl-2-O-methyl-glycerol] | -0.235 |
| CO[C@@H]1[C@H](N(C)C(=O)c2ccccc2)C[C@H]2O[C@]1(C)n1c3ccccc3c3c4c(c5c6ccccc6n2c5c31)C(=O)NC4 [PKC-412 (Midostaurin)] | -0.226 |
| Cn1cc(C2=C(c3cn(CCCSC(=N)N)c4ccccc34)C(=O)NC2=O)c2ccccc21 | -9.17 |
| C[C@H](Cn1cnc2c(N)ncnc21)OCP(=O)(O)O [Tenofovir] | 0.802 |
| Nc1nc(Cl)nc2c1ncn2[C@H]1C[C@H](O)[C@@H](CO)O1 [Cladribine] | -0.899 |
| O=C(O)CNC(=O)C(CS)Cc1ccccc1 (stereo not given) [Thiorphan] | -0.172 |
| CCCCC[C@H](O)/C=C/[C@@H]1[C@@H](CC(=O)CCCCC(=O)O)[C@@H](O)C[C@H]1O [6-Keto-prostaglandin F1a] | -0.959 |
| N=C(N)NC(=O)Cc1c(Cl)cccc1Cl | 0.22 |
| COC(=O)[C@H](Cc1ccccc1)NC(=O)[C@@H](N)CC(=O)O [Aspartame] | 0.556 |

test system: HeLa; assay: MALAT1 nuclear FISH intensity, robust Z-score vs DMSO; higher = more nuclear MALAT1 lncRNA, active = -3 or less; conditions: 10 µM; 6 h

| Structure (SMILES) | MALAT1 nuclear FISH intensity |
| --- | --- |
| CCCCCCCCCCCCC/C=C/[C@@H](O)[C@H](CO)N(C)C [N,N-Dimethylsphingosine] | -0.409 (inactive) |
| COC(=O)[C@@H]1[C@H]2C[C@H]3c4[nH]c5ccccc5c4CCN3C[C@@H]2CC[C@@H]1O [Yohimbine] | -0.0829 (inactive) |
| CC(=O)N[C@@H](CS)C(=O)O [Acetylcysteine] | -1.06 (inactive) |
| Cc1cn(-c2cc(NC(=O)c3ccc(C)c(Nc4nccc(-c5cccnc5)n4)c3)cc(C(F)(F)F)c2)cn1 [Nilotinib] | -0.228 (inactive) |
| O=C1OCCN1/N=C/c1ccc([N+](=O)[O-])o1 [Furazolidone] | 1.18 (inactive) |
| CCC(C)[C@H](NS(=O)(=O)c1cccc2ccccc12)C(=O)N[C@H](C=O)Cc1c[nH]c2ccccc12 (stereo not given in full) | -0.674 (inactive) |
| NCCCC[C@H](N[C@@H](CCc1ccccc1)C(=O)O)C(=O)N1CCC[C@H]1C(=O)O [Lisinopril Dihydrate] | -1.38 (inactive) |
| CCCCC/C=C\C\C=C/C=C/C=C/CC(=O)CCCC(=O)O [5-Ketoeicosatetraenoic acid] | -1.29 (inactive) |
| CC[C@@H]1C(=O)OC[C@@H]1Cc1cncn1C | -0.179 (inactive) |
| CCCCC[C@H](O)/C=C/[C@@H]1[C@H]2C/C(=C/CCCC(=O)O)O[C@H]2C[C@H]1O [Prostaglandin I2] | -0.613 (inactive) |
| CCCCCCCCCCCCC/C=C/[C@@H](O)[C@H](CO)NCCCCCCCC [C8 Ceramine] | -0.263 (inactive) |
| CCN1CCN(C(=O)N[C@@H](C(=O)N[C@@H]2C(=O)N3[C@@H]2SC(C)(C)[C@@H]3C(=O)O)c2ccccc2)C(=O)C1=O [Piperacillin] | -0.27 (inactive) |
| COc1ccc2cc([C@H](C)C(=O)O)ccc2c1 [Naproxen] | 0.982 (inactive) |
| CN(C)CCOC(c1ccc(Cl)cc1)c1ccccn1 (stereo not given) [Carbinoxamine Maleate] | 0.56 (inactive) |
| CC(=O)N[C@H]1[C@H]([C@H](O)[C@H](O)CO)OC(C(=O)O)=C[C@@H]1NC(=N)N [Zanamivir] | 0.223 (inactive) |
| CNC[C@H](O)c1cccc(O)c1 [Phenylephrine] | 1.34 (inactive) |
| CN[C@H](CC(C)C)C(=O)N[C@H]1C(=O)N[C@@H](CC(N)=O)C(=O)N[C@H]2C(=O)N[C@H]3C(=O)N[C@H](C(=O)N[C@H](C(=O)O)c4cc(O)cc(O)c4-c4cc3ccc4O)[C@H](O)c3ccc(c(Cl)c3)Oc3cc2cc(c3O[C@@H]2O[C@H](CO)[C@@H](O)[C@H](O)[C@H]2O[C@H]2C[C@](C)(N)[C@H](O)[C@H](C)O2)Oc2ccc(cc2Cl)[C@H]1O | 0.0391 (inactive) |
| CC(=O)OCC(=O)[C@@]12OC(C)(C)O[C@@H]1C[C@H]1[C@@H]3C[C@H](F)C4=CC(=O)C=C[C@]4(C)[C@@]3(F)[C@@H](O)C[C@@]12C [Fluocinonide] | 0.457 (inactive) |
| CN1CCC(=C2c3ccccc3CC(=O)c3sccc32)CC1 [Ketotifen Fumarate] | -1.02 (inactive) |
| COc1cc2ncnc(Nc3ccc(F)c(Cl)c3)c2cc1OCCCN1CCOCC1 [Gefitinib] | -0.291 (inactive) |
| COc1ccccc1OCC(O)CN1CCN(CC(=O)Nc2c(C)cccc2C)CC1 (stereo not given) [Ranolazine dihydrochloride] | -2.53 (inactive) |
